High-throughput results (PubChem)
Hits are enriched below; roughly 1.1% of the tested compounds scored in any of these assays.
COUP-TFII inh – NR2F2 (human) inhibition, primary screen; P24468; HEK293T NGFI-A luciferase reporter, luminescence; inhibition, % at 8.6 µM; actives 0.7% (n = 370,000);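 active = inhibition above a per-plate cutoff, mean inhibition of test wells between control levels plus 3 SD, cut at about 38% in these data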;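 note: cells cotransfected with COUP-TFII expression vector driving the NGFI-A reporter; 0% = median of COUP-TF2 test wells and 100% = reporter-only cells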
NCOA3 inh – inhibitors of human steroid receptor coactivator 3 (SRC3); Q9Y6Q9; HEK293 GAL4-SRC3 luciferase reporter, luminescence; inhibition, % at 3.6 µM; actives 0.17% (n = 360,000);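 active = inhibition above a per-campaign cutoff, the mean of all compounds plus 3 SD, cut at about 60% in these data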;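 note: 0% = DMSO-treated cells and 100% = gossypol-treated cells at 36 µM; higher means less SRC3-driven luciferase light from the GAL4 reporter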
NCOA1 inh – human NCOA1 inhibition; AID 588354; actives 0.12% (n = 360,000); inhibition, % at 3.6 µM; HEK293 GAL4-SRC1 luciferase reporter, luminescence; Q15788;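 active = inhibition above the campaign mean plus 3 SD, with each screening campaign given its own cutoff, cut at about 60% in these data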;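 note: 0% = DMSO treated cells and 100% = gossypol at 36 µM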
GalR3 antagonist – human GalR3 antagonism | O60755 | HEK293 GalR3-CNG cAMP membrane potential fluorescence; galR3 body fused to GalR1 C-terminus | inhibition, % at 3 µM | actives 0.44% (n = 360,000);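 active = inhibition above the screen-wide average plus 3 SD, cut at about 13% in these data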;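 note: forskolin and galanin both at EC90 stimulate the cells; cAMP rise reported by CNG channel membrane potential dye signal; 0% = forskolin plus galanin with DMSO and 100% = forskolin alone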
NR5A2 inv ag – NR5A2 inverse agonism in reporter assay; O00482; HEK293T StAR-luciferase reporter, LRH-1 transfected, 24 h; inhibition, % at 3.6 µM; actives 0.13% (n = 360,000); AID 602396;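 active = inhibition above the mean inhibition of all tested compounds plus 3 SD, cut at about 73% in these data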;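 note: 0% = DMSO wells and 100% = reporter-only cells lacking LRH-1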
Target sequence (O00482 whole entry, looked up): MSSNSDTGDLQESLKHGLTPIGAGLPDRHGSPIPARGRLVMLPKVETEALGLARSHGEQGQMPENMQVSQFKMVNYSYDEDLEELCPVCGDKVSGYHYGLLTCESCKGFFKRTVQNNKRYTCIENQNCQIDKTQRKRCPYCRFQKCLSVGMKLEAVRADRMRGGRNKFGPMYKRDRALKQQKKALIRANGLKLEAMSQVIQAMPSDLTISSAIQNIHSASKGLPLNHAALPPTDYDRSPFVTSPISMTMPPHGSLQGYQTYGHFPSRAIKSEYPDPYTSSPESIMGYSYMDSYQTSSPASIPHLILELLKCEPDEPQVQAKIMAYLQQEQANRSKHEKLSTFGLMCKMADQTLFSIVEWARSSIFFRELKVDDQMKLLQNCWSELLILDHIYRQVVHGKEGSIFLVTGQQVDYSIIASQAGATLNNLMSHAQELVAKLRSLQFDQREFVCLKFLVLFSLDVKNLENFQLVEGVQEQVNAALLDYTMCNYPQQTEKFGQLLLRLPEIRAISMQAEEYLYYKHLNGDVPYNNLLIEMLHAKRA
NCOA2 inhibitor – human SRC2 (NCOA2) inhibition; HEK293 GAL4-SRC2 luciferase reporter, luminescence; inhibition, % at 9 µM; actives 0.17% (n = 370,000); Q15596;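 active = inhibition above the mean inhibition of all tested compounds plus 3 SD, set per campaign, cut at about 52% in these data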;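 note: 0% = DMSO treated cells and 100% = cells given Gossypol at 36 µM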
GalR3 conf – confirmation of human galanin receptor 3 antagonists; shares compounds with GalR3 antagonist; HEK293 GalR3 CNG cAMP biosensor, membrane potential fluorescence; galR3 fused to GalR1 carboxy tail; challenged with forskolin and galanin at EC90; inhibition, % at 3 µM; actives 59% (n = 1,600); AID 652245;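 active = inhibition above the primary screen's cutoff, the mean inhibition of all screened compounds plus 3 SD, cut at about 13% in these data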;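 note: 0% = forskolin plus galanin and 100% = forskolin alone with DMSO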
CNG parental – parental cell agonism counter-screen for GalR3 antagonists; shares compounds with GalR3 antagonist; HEK293-CNG parental cells, cAMP membrane potential fluorescence; normalised: DMSO wells 0%, forskolin wells 100%; activation, % at 3 µM; actives 10% (n = 1,600); AID 652268; in the data active = activation above about 1.3%
* marks the source's active call; other numbers are inactive results; nt = not tested or not shown.

SMILES	COUP-TFII inh	NCOA3 inh	NCOA1 inh	GalR3 antagonist	NR5A2 inv ag	NCOA2 inhibitor	GalR3 conf	CNG parental
O=C(Cn1nc(-c2ccccc2)c2ccccc2c1=O)Nc1ccc(O)cc1	-12	6	-44	14*	7	4	1	-1
C=C1CC(COc2ccc3c(C)c(Cl)c(=O)oc3c2)(c2ccccc2)OC1=O (stereo unspecified)	-22	-60	-142	37*	29	-150	18*	2.9*
O=C(NCCc1ccccc1Cl)[C@@H]1CCCN1C(=O)[C@@H](NC(=O)N1CCOCC1)C1CCCCC1	-3	nt	nt	-6	nt	-14	nt	nt
Nc1nc(Cl)nc2c1ncn2[C@H]1C[C@H](O)[C@@H](CO)O1	-54	-30	3	49*	18	-41	57*	1.3*
COc1ccc2ccccc2c1CN1CCN(c2ncc(Cc3ccccc3)cn2)CC1	8	nt	nt	-6	nt	-23	nt	nt
CN=C1SC(CC(=O)Nc2ccccc2F)C(=O)N1/N=C/c1ccc(O)c(OC)c1 (stereo unspecified)	-10	12	-9	22*	-6	11	15*	0
COc1cc2c(cc1OC)-c1cc(NC3CCCCC3)nc(=O)n1CC2	-39	-30	-26	44*	-2	-34	33*	0
CC12CCC(C/C1=N\N=C1\NC(=O)/C(=C\c3ccc(Cl)cc3)S1)C2(C)C (stereo unspecified)	12	9	-2	17*	-30	22	-16	34*
Nc1ncnc2c1ncn2[C@H]1C[C@H](O)[C@@H](CO)O1	3	10	-2	-1	-17	21	nt	nt
CC(=O)Nc1cccc(-c2csc(N)n2)c1	-23	6	-22	-8	-5	-6	nt	nt
O=C(Nc1nc2ccccc2[nH]1)c1ccc(F)cc1	-61	-54	-127	-8	-136	-96	nt	nt
COc1ccc(Cl)cc1NC(=O)Nc1ccccc1C(N)=O	-11	31	31	4	20	3	nt	nt
O=C(OC(c1ccccc1)c1nccc2ccccc12)c1cccc([N+](=O)[O-])c1 (stereo unspecified)	-5	-25	-57	-7	-6	-29	nt	nt
COC(=O)[C@H](CC(C)C)N(Cc1cn(Cc2ccc(C)cc2)nn1)S(=O)(=O)c1ccc(F)cc1Br	11	nt	nt	nt	nt	28	nt	nt
CCC(=O)N1CCCc2cc(S(=O)(=O)N3CCN(c4ncccn4)CC3)ccc21	-9	12	11	nt	15	-25	nt	nt
CC1CCCCN1CCCNC(=O)CN1C(=O)c2cccnc2Oc2ccc(Cl)cc21 (stereo unspecified)	-8	3	-10	14*	-5	10	19*	0
CCOC(=O)/C=C1/N(C)c2ccccc2C1(C)C	2	12	16	-7	-6	9	nt	nt
COCCn1c(C)cc(C2=NNC(=Nc3ccc(Cl)cc3Cl)SC2)c1C	-5	4	-8	-6	12	11	nt	nt
Nc1c(Cl)cc(-c2csc(NC(CO)c3nc4ccccc4n3CCOCCO)n2)cc1Cl (stereo unspecified)	-18	-28	-10	64*	9	-43	8	0
COc1cccc(C2N(c3ccccc3)CCN2c2ccccc2)c1OC	17	6	4	14*	9	-3	9	0
O=C(/C=C/c1cccc([N+](=O)[O-])c1)Nn1c(-c2ccccc2F)nc2ccccc2c1=O	16	13	-4	61*	19	-24	65*	0
CCc1nnc(NC(=O)c2nc3nc(C)cc(C)n3n2)s1	-12	4	-5	13*	-10	-12	0	0
O=S(=O)(c1ccc2nc(COc3ccc(Cl)cc3Cl)[nH]c2c1)N1CCOCC1	11	19	0	-4	0	-16	nt	nt
CCCCOCCCNC(=O)C[C@@H]1C(=O)N2CCCC3=C2[C@@]1(C(=O)OCC)CCC3	-2	nt	nt	nt	nt	9	nt	nt
COc1ccccc1N1C(=O)S/C(=C\c2cc(C)n(C)c2C)C1=O	-46	-72	-66	19*	-119	-43	1	0
SMILES	COUP-TFII inh	NCOA3 inh	NCOA1 inh	GalR3 antagonist	NR5A2 inv ag	NCOA2 inhibitor	GalR3 conf	CNG parental
CC(C)(C)C(=O)NC(=S)NNC(=O)c1ccc(Cl)cc1Cl	-13	2	14	16*	1	19	13*	0
Cc1cc(Br)c(OCc2ccc(C(=O)N/N=C3\CC4CC=CC34)cc2)c(Br)c1 (stereo unspecified)	-16	14	-6	27*	-13	14	46*	0
O=C1COc2ccc(C(=O)COC(=O)c3cc(S(=O)(=O)N4CCOCC4)ccc3F)cc2N1	0	0	-21	55*	3	16	34*	0
Cc1ccc(OCC(=O)NS(=O)(=O)c2ccccc2)cc1	9	-13	-4	-3	-7	7	nt	nt
Nc1cc(=O)[nH]c(=O)n1-c1cccc(F)c1	11	12	-60	27*	-14	-25	6	0
Cc1cc(NC(=O)c2ccccc2Cl)c(C(C)C)cc1O	-2	-5	9	-8	7	-8	nt	nt
Cc1ccc(N2C(=O)c3cccc4c([N+](=O)[O-])ccc(c34)C2=O)c2cccnc12	3	12	7	14*	15	18	17*	0
COc1ccccc1NC(=S)NC(=O)c1c(-c2ccccc2Cl)noc1C	12	13	10	15*	13	-2	6	0
O=C(COC(=O)/C=C/c1ccco1)NCc1ccco1	1	15	-4	15*	-4	-6	-1	0
Cc1ccc(C(=O)O/N=C/c2ccc(N(C)C)cc2)cc1	-9	5	-2	-3	-12	-9	nt	nt
COc1ccccc1OCc1ccc(C(=O)OCC2CCCO2)o1 (stereo unspecified)	-12	6	-19	15*	-8	15	3	0
O=C(OCC#CCSc1nnc(-c2cccc(F)c2)o1)c1ccc(F)cc1	1	nt	nt	nt	nt	nt	nt	nt
COc1cccc(CNc2nc3cc(-c4ccc(C)cc4)sc3c(=O)n2C)c1OC	5	-74	-20	-9	-28	-34	nt	nt
CC1(C)CC(=O)N(CC(=O)N2CCN(Cc3ccccc3)CC2)c2ccccc2S1(=O)=O	0	nt	nt	nt	nt	13	nt	nt
CC(=O)NCCc1nc2ccccc2n1Cc1ccc(C)cc1	-77	25	-1	nt	-3	-12	5	0
CC(C)(C)c1ccc(C(O)c2ncc(-c3ccccc3)[nH]2)cc1 (stereo unspecified)	4	-5	-26	-6	1	-7	nt	nt
